From PubChem BioAssay AID1508601 (ICCB-Longwood Screening Facility, Harvard Medical School, 2020) come the findings set out here.

Among all 5,700 compounds or so, about 85 (1%) were called active. Rule as the data show it: active = p53-positive nuclei above about 36% (passing the limit was not always enough); inactive = the rest. What follows is part of a selection rich in actives, with near analogues and random picks from the rest.

The nature of assay [1]: nuclear p53 accumulation, HPV+ cells – imaging, p53-positive nuclei imaging, 24 h, 48 h (AID 1508601). Particulars: 24/48 h.
The target of assay [2] is Cellular tumor antigen p53 (Homo sapiens) (UniProt P04637). The description is as above. Particulars: 24/48 h, stronger effect = higher value.
Sequence of Cellular tumor antigen p53 (Homo sapiens) (P04637 whole entry, looked up): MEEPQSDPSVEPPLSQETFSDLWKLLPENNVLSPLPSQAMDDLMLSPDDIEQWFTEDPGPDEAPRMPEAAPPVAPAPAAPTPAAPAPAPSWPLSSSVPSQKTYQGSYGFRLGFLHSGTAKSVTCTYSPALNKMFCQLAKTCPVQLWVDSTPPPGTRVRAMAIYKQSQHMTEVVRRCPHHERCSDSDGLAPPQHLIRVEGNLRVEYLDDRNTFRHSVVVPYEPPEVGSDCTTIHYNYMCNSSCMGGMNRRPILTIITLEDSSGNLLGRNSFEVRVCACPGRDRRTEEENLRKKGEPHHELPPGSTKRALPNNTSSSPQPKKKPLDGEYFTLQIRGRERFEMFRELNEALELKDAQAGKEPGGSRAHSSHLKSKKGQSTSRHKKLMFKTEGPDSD
The mark [3] stands for this setting: measured here: cell number at 24 h, concentration not given here.
Where [4] appears, read: measured here: cell number at 48 h, concentration not given here.
The mark [5] stands for this setting: measured here: p53 positive nuclei at 24 h, concentration not given here.
[6] abbreviates: measured here: cell number at 24 h, Library stock concentration: 80 uM.
Where [7] appears, read: measured here: cell number at 24 h, Library stock concentration: 400 uM.
The mark [8] stands for this setting: measured here: cell number at 24 h, Library stock concentration: 2 mM.
[9] abbreviates: measured here: cell number at 24 h, Library stock concentration: 10 mM.
Setting [10] is: measured here: cell number at 48 h, Library stock concentration: 80 uM.
[11] abbreviates: measured here: cell number at 48 h, Library stock concentration: 400 uM.
[12] abbreviates: measured here: cell number at 48 h, Library stock concentration: 2 mM.
The mark [13] stands for this setting: measured here: cell number at 48 h, Library stock concentration: 10 mM.
Setting [14] is: Library stock concentration: 80 uM.
The mark [15] stands for this setting: Library stock concentration: 400 uM.
Where [16] appears, read: Library stock concentration: 2 mM.
Where [17] appears, read: Library stock concentration: 10 mM.
Where [18] appears, read: measured here: p53 positive nuclei at 24 h, Library stock concentration: 80 uM.
Setting [19] is: measured here: p53 positive nuclei at 24 h, Library stock concentration: 400 uM.
Setting [20] is: measured here: p53 positive nuclei at 24 h, Library stock concentration: 2 mM.
The mark [21] stands for this setting: measured here: p53 positive nuclei at 24 h, Library stock concentration: 10 mM.

Regarding `COc1nccnc1-c1ccc2c(c1)OCO2`, the values for the nuclei count, normalised in assay [1] (setting [3]) and in assay [1] (setting [4]) were 115% and 114%, respectively. In addition, the p53-positive nuclei, normalised is -0.145% (inactive) in assay [2] (concentration not given here) and -0.0884% in assay [2] (setting [5]).
Regarding `c1nc(-c2ccc3c(c2)OCCO3)c2sccc2n1`, the nuclei count, normalised in assay [1] (setting [3]) is 74.2%; in assay [1] (setting [4]), 38.4%. Besides, the p53-positive nuclei, normalised in assay [2] (concentration not given here) is 68.7% (active); in assay [2] (setting [5]), 3%.
As to `NC(=O)c1ccc(-c2nc(-c3ccc4c(c3)OCCO4)c(-c3ccccn3)[nH]2)cc1`, the nuclei count, normalised in assay [1] (setting [6]) was determined as 108%; in assay [1] (setting [7]), 108%; in assay [1] (setting [8]), 103%; in assay [1] (setting [9]), 105%; in assay [1] (setting [3]) it was 114%; in assay [1] (setting [10]), 111%. In addition, the nuclei count, normalised was determined as 111% in assay [1] (setting [11]), 103% in assay [1] (setting [12]), 99.9% in assay [1] (setting [13]) and 116% in assay [1] (setting [4]). Moreover, the p53-positive nuclei, normalised in assay [2] (setting [14]) is 0.102% (inactive); in assay [2] (setting [15]), 0.159% (inactive); in assay [2] (setting [16]), -0.0937% (inactive); in assay [2] (setting [17]), 0.066% (inactive); in assay [2] (concentration not given here) it was -0.0133% (inactive); in assay [2] (setting [18]) it was -0.0114%. Further, the p53-positive nuclei, normalised is 0.0817% in assay [2] (setting [19]), -0.00675% in assay [2] (setting [20]), 0.138% in assay [2] (setting [21]) and -0.0284% in assay [2] (setting [5]).
As for `CC=C1NC(=O)C2CSSCCC=CC(CC(=O)NC(C(C)C)C(=O)N2)OC(=O)C(C(C)C)NC1=O` (centres undefined), the nuclei count, normalised in assay [1] (measured here: cell number at 24 h, Library stock concentration: 3.33 mM) is 45.3%; in assay [1] (measured here: cell number at 48 h, Library stock concentration: 3.33 mM), 13.5%. Further, the p53-positive nuclei, normalised was 138% (active) in assay [2] (Library stock concentration: 3.33 mM) and 79.1% in assay [2] (measured here: p53 positive nuclei at 24 h, Library stock concentration: 3.33 mM).
As for `OC1CCC(Nc2ncc3nc(Nc4c(F)cc(F)cc4F)n(C4CCOC4)c3n2)CC1` (centres undefined), the nuclei count, normalised came to 108% in assay [1] (setting [6]); 111% in assay [1] (setting [7]); 106% in assay [1] (setting [8]); 114% in assay [1] (setting [9]); 111% in assay [1] (setting [10]); 111% in assay [1] (setting [11]). Also, the nuclei count, normalised turned out to be 112% in assay [1] (setting [12]) and 113% in assay [1] (setting [13]). The p53-positive nuclei, normalised was 0.0644% (inactive) in assay [2] (setting [14]); -0.0934% (inactive) in assay [2] (setting [15]); -0.0819% (inactive) in assay [2] (setting [16]); -0.265% (inactive) in assay [2] (setting [17]); 0.0898% in assay [2] (setting [18]); -0.0608% in assay [2] (setting [19]). The figures for the p53-positive nuclei, normalised in assay [2] (setting [20]) and in assay [2] (setting [21]) were -0.051% and -0.0545%, respectively.
On to `O=C1SC(=Cc2ccc(OCc3cccc(B(O)O)c3)cc2)C(=O)N1Cc1ccc(F)cc1`, for which the nuclei count, normalised in assay [1] (setting [6]) turned out to be 110%; in assay [1] (setting [7]), 108%; in assay [1] (setting [8]), 110%; in assay [1] (setting [9]) it was 110%; in assay [1] (setting [10]) it was 102%; in assay [1] (setting [11]), 102%. For the same molecule, the results for the nuclei count, normalised in assay [1] (setting [12]) and in assay [1] (setting [13]) were 109% and 113%, respectively. The p53-positive nuclei, normalised in assay [2] (setting [14]) was 0.073% (inactive); in assay [2] (setting [15]), 0.243% (inactive); in assay [2] (setting [16]), 0.131% (inactive); in assay [2] (setting [17]), -0.221% (inactive); in assay [2] (setting [18]), 0.0618%; in assay [2] (setting [19]), 0.065%. Also, the p53-positive nuclei, normalised is 0.123% in assay [2] (setting [20]) and -0.0586% in assay [2] (setting [21]).
As for `CCN(CC)c1ccc(C=NNC(=O)c2ccc(O)cc2)cc1`, the nuclei count, normalised in assay [1] (measured here: cell number at 24 h, Library stock concentration: 46 uM) stood at 111%; in assay [1] (measured here: cell number at 24 h, Library stock concentration: 278 uM), 117%; in assay [1] (measured here: cell number at 24 h, Library stock concentration: 1.67 mM), 121%; in assay [1] (setting [9]), 79.3%; in assay [1] (measured here: cell number at 48 h, Library stock concentration: 46 uM) it was 116%; in assay [1] (measured here: cell number at 48 h, Library stock concentration: 278 uM), 118%. For the same molecule, the nuclei count, normalised in assay [1] (measured here: cell number at 48 h, Library stock concentration: 1.67 mM) amounted to 118%; in assay [1] (setting [13]), 83.6%. Further, the p53-positive nuclei, normalised was -0.325% (inactive) in assay [2] (Library stock concentration: 46 uM); -0.186% (inactive) in assay [2] (Library stock concentration: 278 uM); -0.0464% (inactive) in assay [2] (Library stock concentration: 1.67 mM); 1.02% (inactive) in assay [2] (setting [17]); -0.151% in assay [2] (measured here: p53 positive nuclei at 24 h, Library stock concentration: 46 uM); -0.0898% in assay [2] (measured here: p53 positive nuclei at 24 h, Library stock concentration: 278 uM). Further, the p53-positive nuclei, normalised is 0.0252% in assay [2] (measured here: p53 positive nuclei at 24 h, Library stock concentration: 1.67 mM) and 0.906% in assay [2] (setting [21]).
For the molecule `Nc1ccc(C(=O)O)c(O)c1` (tested in a mixture with another compound), the figures for the nuclei count, normalised in assay [1] (setting [3]) and in assay [1] (setting [4]) were 95.8% and 101%, respectively. Besides, the figures for the p53-positive nuclei, normalised in assay [2] (concentration not given here) and in assay [2] (setting [5]) were 0.284% (inactive) and 0.00463%, respectively.
As to `CCC(C)C(NC(=O)C(C(C)CC)N(C)C(C)=O)C(=O)NC(C(=O)NC(CC(C)C)C(=O)[C@@]1(C)CO1)C(C)O` (some centres undefined), the nuclei count, normalised was found to be 52.8% in assay [1] (setting [6]); 48.9% in assay [1] (setting [7]); 47.9% in assay [1] (setting [8]); 45.3% in assay [1] (setting [9]); 41.4% in assay [1] (setting [10]); 39.9% in assay [1] (setting [11]). Further, the nuclei count, normalised in assay [1] (setting [12]) turned out to be 38.3%; in assay [1] (setting [13]), 35.1%. Also, the p53-positive nuclei, normalised in assay [2] (setting [14]) is 104% (active); in assay [2] (setting [15]), 100% (active); in assay [2] (setting [16]) it was 107% (active); in assay [2] (setting [17]) it was 106% (active); in assay [2] (setting [18]) it was 124%; in assay [2] (setting [19]), 125%. Also, the p53-positive nuclei, normalised is 127% in assay [2] (setting [20]) and 125% in assay [2] (setting [21]).
In the case of `CC(=O)N[C@@H](CC(C)C)C(=O)N1CCC(n2cc(C(C)(C)N)nn2)CC1`, the nuclei count, normalised in assay [1] (setting [3]) came out at 104%; in assay [1] (setting [4]), 109%. Also, the p53-positive nuclei, normalised in assay [2] (concentration not given here) is -0.0832% (inactive); in assay [2] (setting [5]), 0.155%.
